Results on 26 compounds are retold here after PubChem BioAssay (NCATS).

Each structure is given as a SMILES string. Results filed as inconclusive are left out. A number with no mark means an inactive call. Calls of active or inactive are those of the source. The call rests on the fitted dose curve; in most records, active means well fitted curve in the direction sought with a large enough effect; inconclusive means small, poorly fitted or top-dose-only effect, or another doubt; inactive means no such curve, though single readings can be large; an effect the other way counts as inactive or inconclusive.

In test [1] the target is Rap guanine nucleotide exchange factor 3 (Homo sapiens) (UniProt O95398). Put plainly: Confirmatory qHTS for agonist of cAMP-regulated guanine nucleotide exchange factor 3 (EPAC1) (AID 1645881).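 Further: EPAC1 catalysed release of BODIPY-GDP from Rap1B seen as fluorescence loss; 100% = effect of cAMP agonist control; nearly all actives have a fitted effect of over 75% in size.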 A general note: In qHTS, concentration-response curves come from the screen itself.
Rap guanine nucleotide exchange factor 3 (Homo sapiens), sequence (O95398 whole entry, looked up): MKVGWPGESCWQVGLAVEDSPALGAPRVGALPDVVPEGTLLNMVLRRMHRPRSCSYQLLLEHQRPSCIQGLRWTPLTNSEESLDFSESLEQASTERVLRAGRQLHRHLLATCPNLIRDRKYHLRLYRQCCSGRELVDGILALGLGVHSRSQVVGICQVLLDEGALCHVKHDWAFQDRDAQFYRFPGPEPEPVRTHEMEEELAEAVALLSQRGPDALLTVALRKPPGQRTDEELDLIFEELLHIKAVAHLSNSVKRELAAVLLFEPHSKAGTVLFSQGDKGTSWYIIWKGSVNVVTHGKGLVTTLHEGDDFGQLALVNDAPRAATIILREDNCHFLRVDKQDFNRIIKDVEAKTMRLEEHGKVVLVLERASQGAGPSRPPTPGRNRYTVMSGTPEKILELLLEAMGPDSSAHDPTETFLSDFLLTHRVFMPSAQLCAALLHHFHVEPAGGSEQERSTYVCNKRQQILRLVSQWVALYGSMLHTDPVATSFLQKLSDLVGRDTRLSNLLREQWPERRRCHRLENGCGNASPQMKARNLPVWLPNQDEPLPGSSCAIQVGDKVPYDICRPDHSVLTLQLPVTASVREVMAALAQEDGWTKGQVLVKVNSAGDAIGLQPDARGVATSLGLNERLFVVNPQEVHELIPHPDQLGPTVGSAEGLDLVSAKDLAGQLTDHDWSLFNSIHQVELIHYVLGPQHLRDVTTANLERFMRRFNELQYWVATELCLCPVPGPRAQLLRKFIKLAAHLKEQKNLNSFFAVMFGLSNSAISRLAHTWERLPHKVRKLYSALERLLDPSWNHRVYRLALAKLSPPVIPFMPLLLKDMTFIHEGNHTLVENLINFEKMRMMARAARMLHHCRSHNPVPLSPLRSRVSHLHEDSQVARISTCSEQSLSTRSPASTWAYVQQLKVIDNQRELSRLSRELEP
Test [2] has as its target Rap guanine nucleotide exchange factor 4 (Homo sapiens) (UniProt Q8WZA2). Description: Confirmatory qHTS for agonist of cAMP-regulated guanine nucleotide exchange factor 4 (EPAC2) (AID 1645884).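 Further: nucleotide exchange releases bodipy-GDP from Rap1 and this lowers its fluorescence; on the % scale 0 is the no-effect control and ±100 the full control effect; nearly all actives have a fitted effect of over 65% in size.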
Test [3] shares this target. Put plainly: Confirmatory qHTS for antagonist of cAMP-regulated guanine nucleotide exchange factor 4 (EPAC2) (AID 1645885). Further: nearly all actives have a fitted effect of over 25% in size. Further: potency means the concentration at half of the fitted maximal effect. On activity change, negative = inhibition: on the % scale 0 is the no-effect control and ±100 the full control effect.
The target of test [4] is Rap guanine nucleotide exchange factor 3 (Homo sapiens) (UniProt O95398). Put plainly: Counterscreen qHTS for antagonist of cAMP-regulated guanine nucleotide exchange factor 3 (EPAC1) (AID 1645888).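 Further: fluorescence loss as bound BODIPY-GDP is released from Rap1B; % of control where 0% means no effect.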 Put shortly:
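Measured: fluorescence of BODIPY-GDP bound to Rap1B, which falls as exchange proceeds. Conditions include 50 uM competing GDP, 5 and 30 min reads, and a later cAMP challenge for antagonist detection.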
For orientation: Counterscreens check selectivity or assay interference.

Rap guanine nucleotide exchange factor 4 (Homo sapiens), sequence (Q8WZA2 whole entry, looked up): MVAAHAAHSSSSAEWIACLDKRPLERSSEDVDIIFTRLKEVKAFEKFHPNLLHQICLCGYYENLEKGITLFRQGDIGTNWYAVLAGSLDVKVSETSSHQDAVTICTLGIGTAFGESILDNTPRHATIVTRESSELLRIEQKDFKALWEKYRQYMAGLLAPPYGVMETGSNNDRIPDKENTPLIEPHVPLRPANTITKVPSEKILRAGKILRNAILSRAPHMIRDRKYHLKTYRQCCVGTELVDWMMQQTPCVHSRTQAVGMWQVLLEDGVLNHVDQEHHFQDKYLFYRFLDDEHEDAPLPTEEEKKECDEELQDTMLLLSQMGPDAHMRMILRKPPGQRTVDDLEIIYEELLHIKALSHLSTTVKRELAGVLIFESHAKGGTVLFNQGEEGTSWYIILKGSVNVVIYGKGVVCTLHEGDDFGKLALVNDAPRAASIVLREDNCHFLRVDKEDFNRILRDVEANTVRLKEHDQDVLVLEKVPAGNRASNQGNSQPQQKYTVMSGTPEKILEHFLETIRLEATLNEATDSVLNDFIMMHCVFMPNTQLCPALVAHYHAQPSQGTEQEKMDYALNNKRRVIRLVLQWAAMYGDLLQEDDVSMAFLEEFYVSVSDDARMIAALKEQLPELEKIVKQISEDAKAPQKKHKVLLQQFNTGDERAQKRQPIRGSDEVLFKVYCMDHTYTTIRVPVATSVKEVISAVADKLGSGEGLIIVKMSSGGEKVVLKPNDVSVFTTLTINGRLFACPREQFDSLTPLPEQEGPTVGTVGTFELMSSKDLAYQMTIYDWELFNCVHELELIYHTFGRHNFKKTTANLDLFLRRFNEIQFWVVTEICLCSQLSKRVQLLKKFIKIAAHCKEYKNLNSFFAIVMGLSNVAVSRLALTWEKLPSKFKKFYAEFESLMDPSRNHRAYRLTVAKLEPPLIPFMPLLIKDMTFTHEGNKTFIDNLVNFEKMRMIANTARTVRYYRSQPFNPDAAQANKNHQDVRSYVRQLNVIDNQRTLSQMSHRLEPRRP

As for `CS/C(=C\C(=O)c1ccco1)Nc1ccccc1Cl`, the Potency result in test [1], in test [2], in test [3] and in test [4] was “inactive” each time.

Consider `Cc1cc(C)c(S(=O)(=O)c2ccccc2)c(OC(=O)c2c(F)cccc2F)n1`, for which the Potency result in test [1] and in test [3] was “inactive” each time. Moreover, the activation in test [2] was -4.73% [at 17.1 µM, percent relative to cAMP agonist control]. The activity change, negative = inhibition in test [4] is 8% [at 30.8 µM].

As to `CC(C)N(Cc1ccccc1)C(=O)c1nc(-c2ccc(Cl)cc2)n2c1CCCCC2`, the Potency entry in test [1], in test [2] and in test [4] was “inactive” in each case. In addition, the outcome in test [3] is “inactive [at 12.7 µM]”.

For the compound `CCC(C(=O)O)N1C(=O)/C(=C/C(C)=C/c2ccccc2)SC1=S` (centres undefined), the Potency result in test [1], in test [2] and in test [4] was “inactive” in each case. Besides, the Potency in test [3] is 75.7 µM (active).

Regarding `Cc1ccc(C)c(Cn2c(C3CC(=O)N(c4ccccc4C)C3)nc3ccccc32)c1` (centres undefined), the Potency result in test [1], in test [2], in test [3] and in test [4] was “inactive” throughout.

In the case of `CC1=C(C(=O)Nc2ccccc2)C(c2ccc(Cl)cc2)n2c(s/c(=C/c3cccc(OCC(=O)O)c3)c2=O)=N1` (centres undefined), the Potency result in test [1] and in test [3] was “inactive” throughout. The activation in test [2] is 3.83% [at 17.1 µM, percent relative to cAMP agonist control]. The activity change, negative = inhibition in test [4] was -3.62% [at 30.8 µM].

For `Oc1ccc2ccccc2c1/C=N/c1nc2c(s1)CCCC2`, the Potency entry in test [1], in test [2], in test [3] and in test [4] was “inactive” in each case.

For `Cc1ccc(OCC(=O)Nc2ccc(Cl)c(-c3nc4ccccc4[nH]3)c2)cc1C`, the Potency result in test [1], in test [2] and in test [4] was “inactive” in each case. Besides, the outcome in test [3] was “inactive [at 12.7 µM]”.

On to `Cc1ccc(C(NC(=O)C2CCN(Cc3ccc(Cl)c(Cl)c3)CC2)c2ccccn2)cc1` (centres undefined), for which the Potency result in test [1], in test [2], in test [3] and in test [4] was “inactive” each time.

In the case of `Cc1ccc(C(=O)Nc2cccc(-c3ccc(N4CCOCC4)nn3)c2)cc1C`, the Potency entry in test [1], in test [2], in test [3] and in test [4] was “inactive” each time.

For `Brc1cc2c(cc1CSc1ncccn1)OCO2`, the Potency entry in test [1] and in test [3] was “inactive” in each case. In test [2], the activation was -6.54% [at 17.1 µM, percent relative to cAMP agonist control]. In addition, in test [4], the activity change, negative = inhibition is -28.4% [at 30.8 µM].

With `O=C(c1ccc(Br)cc1)C(CN1CCOCC1)c1ccccc1` (centres undefined), the Potency entry in test [1] and in test [3] was “inactive” each time. For the same compound, the activation in test [2] is 8.74% [at 17.1 µM, percent relative to cAMP agonist control]. The activity change, negative = inhibition in test [4] was 16% [at 30.8 µM].

Turning to `Cn1c(SCC(=O)c2cc(Cl)c(Cl)s2)nnc1-c1ccco1`, the Potency result in test [1], in test [2], in test [3] and in test [4] was “inactive” each time.

For `COCCNc1nc2cc(-c3ccsc3)sc2c(=O)n1C`, the Potency result in test [1], in test [2], in test [3] and in test [4] was “inactive” in each case.

With `COc1ccc(OC)c(NC(=O)C(C)Oc2ccc(Br)cc2)c1` (centres undefined), the Potency entry in test [1], in test [2], in test [3] and in test [4] was “inactive” throughout.

In the case of `CCc1nc2c(OCc3ccc(OC)cc3)cccn2c1N(C)C(=O)c1ccc(OC)cc1`, the Potency entry in test [1], in test [2], in test [3] and in test [4] was “inactive” in each case.

Regarding `Cc1ccc(N=Cc2c(O)c3ccccc3n(C)c2=O)cc1`, the Potency entry in test [1], in test [2], in test [3] and in test [4] was “inactive” throughout.

`C[C@H](CO)N1C[C@H](C)[C@H](CN(C)Cc2cccc(O)c2)OCc2ccccc2-c2c(n(C)c3ccccc23)C1=O`: the Potency result in test [1] and in test [3] was “inactive” throughout. The activation in test [2] is 8.26% [at 17.1 µM, percent relative to cAMP agonist control]. Besides, the activity change, negative = inhibition in test [4] is -3.58% [at 30.8 µM].

On to `COc1cc(-c2cc(OC)c3c(C)oc(C)c3c(=O)c2)ccc1OC(=O)c1ccccc1F`, for which the Potency entry in test [1], in test [2] and in test [4] was “inactive” throughout. In test [3], the outcome is “inactive [at 12.7 µM]”.

As to `Oc1ccc(NCc2ccccc2OCc2ccccc2F)cc1`, the Potency result in test [1], in test [2], in test [3] and in test [4] was “inactive” each time.

For `CC1=C(C(=O)Nc2ccccc2)C(c2ccc[nH]2)n2ncnc2N1` (centres undefined), the Potency result in test [1], in test [2], in test [3] and in test [4] was “inactive” each time.

For the compound `COc1ccc(CC(=O)NCc2ccc3c(c2)CCN3C(=O)c2ccc(Cl)cc2)cc1OC`, the Potency result in test [1], in test [2], in test [3] and in test [4] was “inactive” each time.

With `c1cc(-c2cc3nc(NC4CCCCC4)ccn3n2)ccc1OCCN1CCOCC1`, the Potency entry in test [1], in test [2], in test [3] and in test [4] was “inactive” in each case.

As to `O=C(CSc1nc(O)cc(=O)n1-c1ccccc1)Nc1nc2ccccc2s1`, the Potency entry in test [1], in test [2], in test [3] and in test [4] was “inactive” in each case.

`CC1OC(CC(=O)O)CC2=C1C(=O)c1c(O)cccc1C2=O` (centres undefined): the Potency entry in test [1], in test [2], in test [3] and in test [4] was “inactive” each time.

Consider `Oc1ccc(NCc2cccc(OCc3ccccc3)c2)cc1`, for which the Potency result in test [1], in test [2], in test [3] and in test [4] was “inactive” throughout.
